Screens deposited in PubChem by National Center for Advancing Translational Sciences (NCATS).
SW480 rerep: A quantitative high throughput screen for small molecules that induce DNA re-replication in SW480 colon adenocarcinoma cells; SW480 DNA re-replication, Hoechst DNA content imaging, 48 h; 1.8% of 340,000 active; Potency, µM (highest dose often 46.1 µM), most hits filed as activators; note: nearly all actives have a fitted effect of over 55% in size
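Cells (250 per well) received 23 nL compound or DMSO by pin tool and were kept 48 hr at 37 C, 5% CO2. Nuclei were then stained with Hoechst for 40 min and scanned for DNA content.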
HT1080 IDH1KD tx: qHTS for induction of synthetic lethality in tumor cells producing 2HG: qHTS for the HT-1080-IDH1KD cell line; HT-1080 IDH1 knockdown viability, ATP luminescence, 48 h; Potency, µM (highest dose often 46.1 µM), most hits filed as cytotoxic; 2% of 360,000 active; AID 686971, 2013
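Assay cells: HT-1080 with IDH1 knockdown, 750 per well, RPMI/5% FBS. Exposure: 48 h at 37 °C following 2 h pre-incubation. Read: CellTiter-Glo luminescence; fitted concentration-response, curve class assigned.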
HT1080-NT tox: qHTS for induction of synthetic lethality in tumor cells producing 2HG: qHTS for the HT-1080-NT fibrosarcoma cell line. HT-1080-NT fibrosarcoma viability, CellTiter-Glo ATP luminescence, 48 h. Potency, µM (top dose mostly 46.1 µM), usual class: cytotoxic. 1.6% of 360,000 active;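 note: NT is the 2HG producing partner of a matched IDH1 knockdown line; nearly all actives have a fitted effect of over 55% in size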
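Fibrosarcoma NT cells, 750 per well in 5% FBS RPMI, were exposed to compound for 48 hours. Viability: CellTiter-Glo luminescence.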
KB-V1 cytotox: qHTS assay for MDR1-selective chemotherapeutics: Primary screen using the drug-selected MDR subline cells KB-V1; 3.4% of 400,000 active; KB-V1 MDR cells viability, CellTiter-Glo, 72 h; Potency, µM (doses to about 46.1 µM), most hits filed as cytotoxic; note: nearly all actives have a fitted effect of over 60% in size
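Drug-selected KB-V1 cells, grown in DMEM lacking phenol red with 10% FBS, receive compound titrations; after three days at 37 degrees C, surviving cell ATP is quantified by CellTiter-Glo luminescence and responses normalized and curve-fitted.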
MCF10A rerep: A quantitative high throughput screen for small molecules that induce DNA re-replication in MCF 10a normal breast cells. MCF 10A DNA re-replication, Hoechst nuclear intensity, 48 h. Potency, µM (series often up to 46.1 µM), hits mostly activators. 2.9% of 350,000 active. AID 624296, 2012; note: nearly all actives have a fitted effect of over 50% in size
KB-3-1 tox: qHTS assay for MDR1-selective chemotherapeutics: Primary screen using the parental adenocarcinoma cell KB-3-1; KB-3-1 viability, CellTiter-Glo ATP luminescence, 72 h; Potency, µM (doses to about 46.1 µM), most hits filed as cytotoxic; 1.4% of 400,000 active; AID 1347075, 2019; note: nearly all actives have a fitted effect of over 60% in size
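Viability of parental KB-3-1 cells, measured by CellTiter-Glo luminescence, followed a 72 h incubation at 37 °C with pinned compounds in phenol-red-free DMEM containing 10% FBS.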
Numbers stand for hits; n = inactive; u = inconclusive; x = no result shown; ! = not active in a repeat; [ ] = another dose, or the depositor's remark. In the library only some 7.9% were active in any assay of this set; here they are far more common. Calls come from the whole dose curve; as a rule, active = well fitted curve in the direction sought with a large enough effect; inconclusive = small, poorly fitted or top-dose-only effect, or another doubt; inactive = no such curve, though single readings can be large; an effect the other way counts as inactive or inconclusive.

SMILES	SW480 rerep	HT1080 IDH1KD tx	HT1080-NT tox	KB-V1 cytotox	MCF10A rerep	KB-3-1 tox
CCN1C(=O)[C@H]2[C@H]3CN=C(SCC(=O)c4ccccc4)N3[C@@](C)(C(=O)OC)[C@H]2C1=O	n	n	n	u	n	n
COc1ccc(-c2cn(-c3ccc(Cl)cc3)c3[n+]2CCCCC3)cc1	n	n	n	n	u	9.2µM
CCCCCCCCCC[n+]1cc(Br)cc(Br)c1	x	x	x	n	x	u
CN1CCc2cccc3c2[C@@H]1Cc1ccc(O)c(O)c1-3	3.7µM	23µM	23µM	u	u	u
Oc1ccccc1C1=NN(c2ccccc2)C(c2ccc(F)cc2)C1 (configuration not stated)	u	n	n	n	u	n
COc1ccc(N/C(N)=N/c2nc(C)cc(C)n2)cc1	x	n	n	n	x	n
Cc1sc(NC(=O)c2ccco2)c(C(c2cccnc2)N2CCN(CCO)CC2)c1C (configuration not stated)	n	n	n	n	n	n
CCN(C(=O)c1cc(Cl)ccc1Cl)C1CCS(=O)(=O)C1 (configuration not stated)	n	n	n	18.4µM	n	n
CC(=O)Oc1ccccc1C(=O)Nc1ccccc1	n	x	x	n	u	n
CCOC(=O)c1c(NC(=O)c2ccc(S(=O)(=O)N3CCC(C)CC3)cc2)sc2c1CCN(C(C)C)C2	x	x	x	n	x	n
CCCCC[C@H]1CN(CCc2ccccc2)C(=O)[C@@H]1CC(=O)NCc1ccc(OC)cc1	n[9.22 µM]	n	n	18.4µM!	n	u
O=C1C2C(c3ccccc3)C=CC(c3ccccc3)C2C(=O)N1CCO (configuration not stated)	n	n	n	n	n	n
O=C(Nc1cc(S(=O)(=O)N2CCOCC2)ccc1N1CCCC1)c1cc(F)c(F)cc1Cl	n	n	n	16µM	n	n
O=C(CSc1nnc(-c2ccccc2)c(-c2ccccc2)n1)Nc1ccccc1Cl	x	x	x	u	x	n
COC(=O)/C=C/c1ccsc1NC(C)=O	9.2µM	n	n	n	n	n
Cc1ccc(CNC(=O)CSc2ncc3c(n2)-c2ccc(Cl)cc2N(Cc2ccccc2)S3(=O)=O)cc1	x	x	x	n	x	n
Cn1c(=O)c2cc(NC(=O)NCc3ccccc3)ccc2n1C/C=C/c1ccccc1	x	8.2µM	8.2µM	n	x	u
NC(=O)Cn1cc(/C=N\NS(=O)(=O)c2ccc(Cl)cc2)c2ccccc21	n	n	n	n	n	n
CCOc1ccc(N/C(N)=N/c2nc(CSc3nnc(C)s3)cc(=O)[nH]2)cc1	u	0.92µM	0.21µM	u	u	0.73µM
O=C(CNC(=O)C(c1ccccc1)c1ccccc1)N/N=C\c1cccc(O)c1	n	n	n	n	n	n
CC(C)(C)N(NC(=O)Nc1ccc(Cl)c(Cl)c1)C(=O)c1ccccc1	n[9.22 µM]	18µM	21µM	23µM	u	u
O=C(NC(Cc1ccccc1)c1ccc2c(c1)OCCCO2)c1ccccc1F (configuration not stated)	n	n	n	16µM	n	n
CCc1ccc(-c2nc(CN3CCC(C(=O)N4CCN(c5ccccc5)CC4)CC3)c(C)o2)cc1	u	n	n	8.2µM	u	n
Cc1ccc(-c2nnn(CC(=O)N(c3ccc4c(c3)OCCO4)C(C(=O)NCC3CCCO3)c3ccc(F)cc3)n2)o1 (configuration not stated)	16µM	n	n	n	u	n
COc1ccc(-c2cc(NC=O)c3ncc(-c4cccc(C(=O)NCCN(C)C)c4)n3c2)c(OC)c1	x	23µM	18µM	n	x	n
COc1ccc(Cl)cc1Nc1nc2ccc(C)cc2n2cnnc12	n	n	n	n	8.2µM	n
COc1ccc(CSC(=N)N)cc1[N+](=O)[O-]	u	n	n	u	u	u
COc1ccc(/C=C2\SC(=S)N(CCC(=O)NC3CCCC3)C2=O)cc1OC	n	n	n	n	u	n
N#Cc1cc2c(=O)n3ccccc3nc2n(-c2ccc(Cl)cc2)c1=O	u	n	n	n	0.52µM	n
Cc1ccc(COc2ccc(CNCCCN3CCCCCC3=O)cc2)cc1	18µM	n	n	n	u	u
